Measured values: the supplement of paper PMC10849652
Targets with a hit are over-represented here; the source holds about 8,800 in all. About 0.5% of all pairs of compound and target were hits.

These targets were tested with O=C1NC(=O)C(c2cnc3ccccn23)=C1c1cn2c3c(cc(F)cc13)CN(C(=O)N1CCCCC1)CC2 (assay: log2 fold change, soluble protein after heating vs DMSO (PISA); higher = thermal stabilisation; K562 lysate, 10 uM; active = over 0.2 and 3.5 SD of the protein, either way, in both replicates (recomputed)).
Outline: (§1)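 Values give the log-two fold change in thermal stability against solvent controls, from duplicates. Crude K562 extract at 1 mg/mL protein, made by dounce homogenisation in PBS pH 7.4 with 1 mM MgCl2, was treated with 10 μM compound for 30 min. After 3 min heating across 48°C-58°C, aliquots were pooled, adjusted to 0.5% NP-40 at 4°C and centrifuged at 21,000xg for 90 min. The supernatant was measured by TMTpro 16plex LC-MS/MS with channel sums equalised.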

UniProt Q9UHW9, sequence (Q9UHW9 whole entry, looked up): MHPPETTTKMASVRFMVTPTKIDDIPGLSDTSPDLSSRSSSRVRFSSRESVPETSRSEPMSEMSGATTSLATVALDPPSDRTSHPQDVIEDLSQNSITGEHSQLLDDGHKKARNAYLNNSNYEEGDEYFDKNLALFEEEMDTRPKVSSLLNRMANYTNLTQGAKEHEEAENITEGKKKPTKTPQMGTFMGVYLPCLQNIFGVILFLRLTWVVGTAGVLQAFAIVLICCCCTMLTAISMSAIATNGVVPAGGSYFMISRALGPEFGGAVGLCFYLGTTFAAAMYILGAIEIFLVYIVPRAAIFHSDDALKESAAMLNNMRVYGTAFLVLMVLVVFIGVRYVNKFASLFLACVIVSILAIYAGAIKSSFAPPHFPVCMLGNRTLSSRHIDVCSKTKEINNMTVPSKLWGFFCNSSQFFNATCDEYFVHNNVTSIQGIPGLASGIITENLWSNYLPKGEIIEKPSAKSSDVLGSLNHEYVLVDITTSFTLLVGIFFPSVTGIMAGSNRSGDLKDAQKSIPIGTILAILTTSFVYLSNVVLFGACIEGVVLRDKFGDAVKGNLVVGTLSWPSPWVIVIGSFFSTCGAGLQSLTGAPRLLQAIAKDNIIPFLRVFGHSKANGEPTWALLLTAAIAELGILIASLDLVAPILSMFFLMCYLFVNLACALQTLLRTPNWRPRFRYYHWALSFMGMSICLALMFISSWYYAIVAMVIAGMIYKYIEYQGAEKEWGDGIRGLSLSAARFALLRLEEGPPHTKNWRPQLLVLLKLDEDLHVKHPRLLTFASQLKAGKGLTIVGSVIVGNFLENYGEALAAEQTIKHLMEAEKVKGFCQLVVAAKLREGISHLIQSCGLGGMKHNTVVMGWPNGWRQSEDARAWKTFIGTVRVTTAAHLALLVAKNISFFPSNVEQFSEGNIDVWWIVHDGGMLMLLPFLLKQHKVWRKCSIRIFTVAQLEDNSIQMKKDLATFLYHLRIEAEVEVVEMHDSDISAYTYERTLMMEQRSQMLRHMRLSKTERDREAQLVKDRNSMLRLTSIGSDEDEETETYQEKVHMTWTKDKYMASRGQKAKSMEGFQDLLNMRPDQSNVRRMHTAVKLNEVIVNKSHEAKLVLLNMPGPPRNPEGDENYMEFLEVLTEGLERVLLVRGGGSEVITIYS
UniProt Q13395, sequence (Q13395 whole entry, looked up): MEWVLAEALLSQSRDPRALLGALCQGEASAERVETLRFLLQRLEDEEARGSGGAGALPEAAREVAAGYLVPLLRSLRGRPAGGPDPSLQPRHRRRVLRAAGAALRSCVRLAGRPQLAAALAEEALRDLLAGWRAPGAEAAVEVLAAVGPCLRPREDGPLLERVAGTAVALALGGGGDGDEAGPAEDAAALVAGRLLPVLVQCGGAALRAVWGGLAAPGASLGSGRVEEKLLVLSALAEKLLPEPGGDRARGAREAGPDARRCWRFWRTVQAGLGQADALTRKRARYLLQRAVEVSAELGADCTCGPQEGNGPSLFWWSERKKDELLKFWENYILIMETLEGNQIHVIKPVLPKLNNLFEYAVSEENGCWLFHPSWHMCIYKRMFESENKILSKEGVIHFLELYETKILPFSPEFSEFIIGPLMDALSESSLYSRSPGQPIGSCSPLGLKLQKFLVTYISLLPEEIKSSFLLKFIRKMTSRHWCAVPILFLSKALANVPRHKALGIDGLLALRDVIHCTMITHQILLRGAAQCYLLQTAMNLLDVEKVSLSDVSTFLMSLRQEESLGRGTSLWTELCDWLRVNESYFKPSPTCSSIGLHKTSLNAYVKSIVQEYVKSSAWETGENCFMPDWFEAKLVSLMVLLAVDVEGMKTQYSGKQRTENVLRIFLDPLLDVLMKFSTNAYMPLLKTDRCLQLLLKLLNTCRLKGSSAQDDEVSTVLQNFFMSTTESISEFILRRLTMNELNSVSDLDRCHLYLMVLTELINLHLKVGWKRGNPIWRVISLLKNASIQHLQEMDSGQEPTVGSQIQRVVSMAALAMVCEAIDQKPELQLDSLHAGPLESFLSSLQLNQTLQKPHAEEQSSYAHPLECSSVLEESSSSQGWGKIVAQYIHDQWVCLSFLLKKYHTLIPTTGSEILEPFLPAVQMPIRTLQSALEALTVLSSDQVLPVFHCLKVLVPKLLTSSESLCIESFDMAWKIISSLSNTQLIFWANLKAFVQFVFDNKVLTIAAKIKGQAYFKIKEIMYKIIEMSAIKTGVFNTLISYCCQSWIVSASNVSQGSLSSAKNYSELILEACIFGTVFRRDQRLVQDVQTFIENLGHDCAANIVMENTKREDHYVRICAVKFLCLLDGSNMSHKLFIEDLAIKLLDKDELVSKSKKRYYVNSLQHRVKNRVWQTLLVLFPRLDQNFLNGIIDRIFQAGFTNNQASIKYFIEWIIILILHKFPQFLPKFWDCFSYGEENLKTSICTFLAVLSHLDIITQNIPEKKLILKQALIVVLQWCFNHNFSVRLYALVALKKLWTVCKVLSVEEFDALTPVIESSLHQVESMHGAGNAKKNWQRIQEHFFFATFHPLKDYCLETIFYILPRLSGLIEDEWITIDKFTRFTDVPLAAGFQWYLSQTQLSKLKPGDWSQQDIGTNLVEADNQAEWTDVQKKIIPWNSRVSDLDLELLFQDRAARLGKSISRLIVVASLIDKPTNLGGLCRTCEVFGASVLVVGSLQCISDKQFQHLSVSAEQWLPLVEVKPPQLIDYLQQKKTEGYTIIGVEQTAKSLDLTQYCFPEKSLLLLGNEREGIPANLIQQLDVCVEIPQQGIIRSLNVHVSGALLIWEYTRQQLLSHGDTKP
UniProt P29353, sequence (P29353 whole entry, looked up): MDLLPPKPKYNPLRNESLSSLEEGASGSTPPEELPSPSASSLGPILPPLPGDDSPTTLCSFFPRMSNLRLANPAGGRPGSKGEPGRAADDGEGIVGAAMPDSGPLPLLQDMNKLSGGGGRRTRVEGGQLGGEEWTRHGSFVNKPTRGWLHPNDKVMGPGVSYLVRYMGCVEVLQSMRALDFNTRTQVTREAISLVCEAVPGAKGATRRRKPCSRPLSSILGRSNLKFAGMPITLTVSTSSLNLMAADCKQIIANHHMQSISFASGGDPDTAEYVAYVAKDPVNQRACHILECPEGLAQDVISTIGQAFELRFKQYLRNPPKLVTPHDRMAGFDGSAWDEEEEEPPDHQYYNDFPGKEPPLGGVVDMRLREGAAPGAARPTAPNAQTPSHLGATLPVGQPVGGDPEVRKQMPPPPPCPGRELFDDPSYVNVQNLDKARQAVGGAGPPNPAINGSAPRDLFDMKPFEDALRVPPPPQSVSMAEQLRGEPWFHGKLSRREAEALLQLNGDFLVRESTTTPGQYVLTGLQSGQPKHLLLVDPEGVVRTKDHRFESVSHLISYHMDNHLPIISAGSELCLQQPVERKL
UniProt O95926, sequence (O95926 whole entry, looked up): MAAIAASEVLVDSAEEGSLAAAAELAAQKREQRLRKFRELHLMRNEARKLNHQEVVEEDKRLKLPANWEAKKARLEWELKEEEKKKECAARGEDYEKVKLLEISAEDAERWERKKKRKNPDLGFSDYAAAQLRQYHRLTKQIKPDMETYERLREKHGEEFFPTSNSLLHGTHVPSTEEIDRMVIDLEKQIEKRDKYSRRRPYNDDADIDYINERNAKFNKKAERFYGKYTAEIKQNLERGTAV
UniProt Q99963, sequence (Q99963 whole entry, looked up): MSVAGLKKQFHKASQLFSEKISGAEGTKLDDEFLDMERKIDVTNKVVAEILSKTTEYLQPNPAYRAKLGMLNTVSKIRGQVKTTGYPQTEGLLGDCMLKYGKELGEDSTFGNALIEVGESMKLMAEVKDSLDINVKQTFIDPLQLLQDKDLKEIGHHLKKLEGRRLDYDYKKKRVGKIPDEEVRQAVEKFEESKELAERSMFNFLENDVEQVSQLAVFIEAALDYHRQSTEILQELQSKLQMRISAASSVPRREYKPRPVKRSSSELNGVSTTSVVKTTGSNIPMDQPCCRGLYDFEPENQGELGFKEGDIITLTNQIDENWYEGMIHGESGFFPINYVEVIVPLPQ
UniProt Q86XK3, sequence (Q86XK3 whole entry, looked up): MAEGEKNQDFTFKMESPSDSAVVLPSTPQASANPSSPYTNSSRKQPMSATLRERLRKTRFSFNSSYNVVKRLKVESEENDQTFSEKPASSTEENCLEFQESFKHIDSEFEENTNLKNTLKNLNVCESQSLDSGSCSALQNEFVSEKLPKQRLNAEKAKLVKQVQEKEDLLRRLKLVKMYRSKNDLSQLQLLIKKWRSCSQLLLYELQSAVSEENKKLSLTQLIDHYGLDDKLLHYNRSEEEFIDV
UniProt P53985, sequence (P53985 whole entry, looked up): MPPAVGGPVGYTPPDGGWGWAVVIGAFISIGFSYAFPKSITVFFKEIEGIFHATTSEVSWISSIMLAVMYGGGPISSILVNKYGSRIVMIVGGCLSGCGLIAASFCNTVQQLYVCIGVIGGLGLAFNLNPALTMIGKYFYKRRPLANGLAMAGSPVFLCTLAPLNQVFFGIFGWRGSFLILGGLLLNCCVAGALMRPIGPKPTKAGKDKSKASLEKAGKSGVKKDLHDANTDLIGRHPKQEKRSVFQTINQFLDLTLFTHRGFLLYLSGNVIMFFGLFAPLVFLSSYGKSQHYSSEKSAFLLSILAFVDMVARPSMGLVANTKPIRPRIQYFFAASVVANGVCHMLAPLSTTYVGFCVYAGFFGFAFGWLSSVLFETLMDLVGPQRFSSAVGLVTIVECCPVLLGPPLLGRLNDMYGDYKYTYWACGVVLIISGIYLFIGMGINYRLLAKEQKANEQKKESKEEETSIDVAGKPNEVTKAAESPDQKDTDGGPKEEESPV
UniProt Q9UJC5, sequence (Q9UJC5 whole entry, looked up): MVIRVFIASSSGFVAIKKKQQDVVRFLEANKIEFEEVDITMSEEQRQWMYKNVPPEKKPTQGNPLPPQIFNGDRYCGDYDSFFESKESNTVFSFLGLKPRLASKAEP
UniProt O43805, sequence (O43805 whole entry, looked up): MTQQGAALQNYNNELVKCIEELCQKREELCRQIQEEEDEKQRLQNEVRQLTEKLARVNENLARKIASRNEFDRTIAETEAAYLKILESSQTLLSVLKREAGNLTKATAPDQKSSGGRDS

log2 fold change, inactive:
TANGO6 (UniProt Q9C0B7) -0.037
SUZ12 (UniProt Q15022) 0.021
STAR (UniProt P49675) -0.031
SNAP23 (UniProt O00161) -0.016
SMG7 (UniProt Q92540) -0.035
SNRPD2 (UniProt K7EJB5) -0.1
TARBP1 (UniProt Q13395) 0.017
SRGN (UniProt P10124) -0.087
SH3BP2 isoform 4 (UniProt P78314) -0.017
SH3GL3 isoform 3 (UniProt Q99963) 0.01
SMC6 (UniProt Q96SB8) 0.019
SHC1 isoform 6 (UniProt P29353) -0.055
SNUPN (UniProt O95149) -0.043
SYF2 (UniProt O95926) -0.014
STARD3 isoform 3 (UniProt Q14849) 0.03
TADA3 (UniProt O75528) 0.034
STK26 (UniProt Q9P289) -0.045
SMN1 (UniProt Q16637) 0.052
SLC7A5 (UniProt Q01650) 0.013
SFN (UniProt P31947) -0.026
SLC40A1 (UniProt Q9NP59) -0.016
SH3BGRL2 (UniProt Q9UJC5) 0.099
SLC30A9 (UniProt Q6PML9) 0.004
SOAT1 (UniProt P35610) -0.037
SND1 (UniProt Q7KZF4) 0.013
SLC38A1 (UniProt Q9H2H9) 0.008
TAF9 (UniProt Q16594) -0.003
SLC29A2 (UniProt Q14542) 0.031
SKA3 (UniProt Q8IX90) -0.022
STK3 isoform 2 (UniProt Q13188) 0.025
SPAG5 (UniProt Q96R06) -0.007
SPPL2A (UniProt Q8TCT8) 0.047
SLC27A2 (UniProt O14975) 0.367
SSNA1 (UniProt O43805) -0.023
SLC12A6 (UniProt Q9UHW9) 0.003
SFR1 isoform 2 (UniProt Q86XK3) -0.026
SLC16A1 (UniProt P53985) -0.01
TAF6L (UniProt Q9Y6J9) -0.033
SLC30A6 isoform 2 (UniProt Q6NXT4) 0.001

The targets below were run with c1cn2cc(-c3ccc4cn[nH]c4c3)nc(Nc3ccc(N4CCOCC4)cc3)c2n1 [entospletinib] in the same assay as above.
Outline: as §1

log2 fold change, inactive:
TANGO6 (UniProt Q9C0B7) -0.009
SUZ12 (UniProt Q15022) 0.043
STAR (UniProt P49675) -0.103
SNAP23 (UniProt O00161) 0.004
SMG7 (UniProt Q92540) 0.054
SNRPD2 (UniProt K7EJB5) -0.004
TARBP1 (UniProt Q13395) 0.028
SRGN (UniProt P10124) -0.013
SH3GL3 isoform 3 (UniProt Q99963) 0.01
SMC6 (UniProt Q96SB8) -0.013
SHC1 isoform 6 (UniProt P29353) -0.058
SNUPN (UniProt O95149) -0.066
SYF2 (UniProt O95926) -0.059
STARD3 isoform 3 (UniProt Q14849) -0.025
TADA3 (UniProt O75528) 0.009
STK26 (UniProt Q9P289) -0.026
SMN1 (UniProt Q16637) -0.024
SLC7A5 (UniProt Q01650) 0.03
SFN (UniProt P31947) 0.045
SLC40A1 (UniProt Q9NP59) 0.022
SH3BGRL2 (UniProt Q9UJC5) 0.04
SLC30A9 (UniProt Q6PML9) -0.027
SOAT1 (UniProt P35610) 0.015
SND1 (UniProt Q7KZF4) 0.013
SLC38A1 (UniProt Q9H2H9) -0.015
TAF9 (UniProt Q16594) -0.017
SLC29A2 (UniProt Q14542) -0.06
SKA3 (UniProt Q8IX90) 0.006
STK3 isoform 2 (UniProt Q13188) -0.003
SPAG5 (UniProt Q96R06) 0.008
SPPL2A (UniProt Q8TCT8) 0.141
SLC27A2 (UniProt O14975) -0.023
SSNA1 (UniProt O43805) -0.065
SLC12A6 (UniProt Q9UHW9) 0.013
SFR1 isoform 2 (UniProt Q86XK3) -0.043
SLC16A1 (UniProt P53985) 0.012
TAF6L (UniProt Q9Y6J9) -0.08
SLC30A6 isoform 2 (UniProt Q6NXT4) 0.064
